# Measurements: PubChem BioAssay (EPA / NIEHS)
# Inconclusive results are not listed. Active and inactive are the calls of the source. How the source made its calls: active means hit-call score of the fitted dose curve at least 0.9, where 1 is the maximum; inconclusive means response in the unintended direction; inactive means score below 0.9.
# What was measured:
# [1] = target: Nuclear receptor subfamily 1 group I member 2 (Mus musculus) (UniProt O54915); assay: ATG_mPXR_XSP1: Attagene TRANS-FACTORIAL Multi-Species (XSP1) HepG2 Assay for mouse Pregnane X Receptor (PXR) (AID 2283803)
# Procedure, shortened: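 Transiently transfected HepG2 cells expressing a receptor-Gal4 chimera drive a GAL4-UAS reporter; 3 nM 6-alpha-fluorotestosterone included. Reporter mRNA read 24 h post-dose by RT-PCR and capillary electrophoresis; gain of signal relative to DMSO.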
# [2] = target: frog Thyroid hormone Receptor alpha (TRa), thra-a (gene 397942) (UniProt P15204); assay: ATG_frTRa_XSP1: Attagene TRANS-FACTORIAL Multi-Species (XSP1) HepG2 Assay for frog Thyroid hormone Receptor alpha (TRa) (AID 2283804)
# Procedure, shortened: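 HepG2 cells transiently transfected with frog TRa-GAL4 chimeric reporter units, dosed 24 hr with 3 nM 6-alpha-fluorotestosterone present; reporter mRNA quantified by RT-PCR, fluorescent labelling and capillary electrophoresis, gain of signal versus DMSO.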
# [3] = target: human Thyroid hormone Receptor alpha (TRa), THRA (gene 7067) (UniProt P10827); assay: ATG_hTRa_XSP1: Attagene TRANS-FACTORIAL Multi-Species (XSP1) HepG2 Assay for human Thyroid hormone Receptor alpha (TRa) (AID 2283805)
# Procedure, shortened: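 HepG2 cells transiently transfected with GAL4-UAS reporter units expressing chimeric NR-Gal4 proteins, dosed 24 hours with 3 nM 6-alpha-fluorotestosterone present. Reporter mRNA measured by RT-PCR and capillary electrophoresis; gain of signal fitted versus DMSO.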
# [4] = tested on: turtle Thyroid Hormone Receptor, alpha (TRa), gene 101949057; assay: ATG_trTRa_XSP1: Attagene TRANS-FACTORIAL Multi-Species (XSP1) HepG2 Assay for turtle Thyroid Hormone Receptor, alpha (TRa) (AID 2283806)
# Procedure, shortened: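 HepG2 cells transiently transfected with GAL4-UAS reporter units and chimeric receptor-Gal4 constructs, with 3 nM 6-alpha-fluorotestosterone present. Reporter mRNA was quantified 24 h after dosing by RT-PCR, 6-FAM labelling and capillary electrophoresis; gain of signal versus DMSO.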
# [5] = target: zebrafish Thyroid Hormone Receptor alpha (TRa), thraa (gene 30670) (UniProt Q98867); assay: ATG_zfTRa_XSP1: Attagene TRANS-FACTORIAL Multi-Species (XSP1) HepG2 Assay for zebrafish Thyroid Hormone Receptor alpha (TRa) (AID 2283807)
# Procedure, shortened: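 HepG2 cells transiently transfected with GAL4-UAS reporter units including a zebrafish TRa–Gal4 chimera, dosed 24 h with 3 nM 6-alpha-fluorotestosterone present. Reporter mRNA quantified by RT-PCR and capillary electrophoresis; gain versus DMSO.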
# [6] = target: human Thyroid hormone Receptor beta (TRb), THRB (gene 7068) (UniProt P10828); assay: ATG_hTRb_XSP1: Attagene TRANS-FACTORIAL Multi-Species (XSP1) HepG2 Assay for human Thyroid hormone Receptor beta (TRb) (AID 2283808)
# Procedure, shortened: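 HepG2 cells transiently transfected with reporter units driving GAL4-UAS reporters for chimeric NR-Gal4 proteins; 24 h chemical exposure with 3 nM 6-alpha-fluorotestosterone present. Reporter mRNA quantified by RT-PCR and capillary electrophoresis, gain of signal versus DMSO.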
# [7] = target: zebrafish Thyroid Hormone Receptor beta (TRb), thrb (gene 30607) (UniProt Q9PVE4); assay: ATG_zfTRb_XSP1: Attagene TRANS-FACTORIAL Multi-Species (XSP1) HepG2 Assay for zebrafish Thyroid Hormone Receptor beta (TRb) (AID 2283809)
# Procedure, shortened: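 HepG2 cells transiently transfected with multiplexed GAL4-UAS reporter units expressing chimeric zebrafish TRb–Gal4. Dosed 24 h with 3 nM 6-alpha-fluorotestosterone present; reporter mRNA measured by RT-PCR, HpaI digestion and capillary electrophoresis; gain of signal versus DMSO.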
# [8] = ATG_XTT_Cytotoxicity_XSP1: Cytotoxicity Assessment in the Attagene TRANS-FACTORIAL Multi-Species (XSP1) HepG2 Assay (AID 2283810)
# Procedure, shortened: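 XTT viability readout taken at 24 hours post-dosing in HepG2 liver cells co-treated with 3 nM 6-alpha-fluorotestosterone. Signal loss relative to DMSO controls reflects cytotoxicity.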
# [9] = ATG_M_06_XSP2: Attagene TRANS-FACTORIAL Multi-Species (XSP2) HepG2 Assay for M06 Transcription Factor (Internal Marker) (AID 2283811);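 further: hits are increases in signal above the DMSO baseline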
# Procedure, shortened: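 HepG2 cells transiently transfected with GAL4-UAS multiple reporter units, medium containing 3 nM 6-alpha-fluorotestosterone and 1.5 nM norgestrel; reporter mRNA measured 24 hours post-dosing by RT-PCR and capillary electrophoresis. Internal background marker, gain of signal vs DMSO.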
# [10] = tested on: turtle Estrogen Receptor (ERa), gene 101933533; assay: ATG_trERa_XSP2: Attagene TRANS-FACTORIAL Multi-Species (XSP2) HepG2 Assay for turtle Estrogen Receptor (ERa) (AID 2283812);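 further: human HepG2 liver cells transiently expressing turtle ERa-Gal4 chimeric receptor; actives raise reporter signal above DMSO so AC50 reflects agonist activity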
# Procedure, shortened: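 HepG2 cells transiently transfected with GAL4-UAS reporter units expressing turtle ERa-Gal4 chimera. Reporter mRNA measured after 24 h dosing by RT-PCR, fluorescent labelling and capillary electrophoresis; gain of signal fitted versus DMSO.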
# [11] = target: Estrogen receptor beta (Homo sapiens) (UniProt Q92731); assay: ATG_hERb_XSP2: Attagene TRANS-FACTORIAL Multi-Species (XSP2) HepG2 Assay for human Estrogen Receptor (ERb) (AID 2283813);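 further: actives raise reporter mRNA above DMSO so AC50 reflects agonist induction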
# Procedure, shortened: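 HepG2 cells transiently transfected with GAL4-UAS reporter units and chimeric human ERb-Gal4, 24 h exposure. Reporter mRNA quantified by RT-PCR with FAM labelling, HpaI digestion and capillary electrophoresis; gain of signal versus DMSO.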
# [12] = target: zebrafish Estrogen Receptor (ER1), esr1 (gene 259252) (UniProt P57717); assay: ATG_zfER1_XSP2: Attagene TRANS-FACTORIAL Multi-Species (XSP2) HepG2 Assay for zebrafish Estrogen Receptor (ER1) (AID 2283816)
# Procedure, shortened: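 HepG2 cells transiently transfected with a GAL4-UAS reporter and a chimeric zebrafish ER1-Gal4 construct, dosed 24 h. Reporter mRNA quantified by RT-PCR, labelling, HpaI digestion and capillary electrophoresis, relative to DMSO.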
# [13] = target: chicken Estrogen Receptor (ERa), ESR1 (gene 396099) (UniProt P06212); assay: ATG_chERa_XSP2: Attagene TRANS-FACTORIAL Multi-Species (XSP2) HepG2 Assay for chicken Estrogen Receptor (ERa) (AID 2283817);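 further: actives raise reporter signal above DMSO so AC50 reflects ER activation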
# Procedure, shortened: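 Transiently transfected HepG2 cells expressing chimeric chicken ERa-GAL4 reporter units, dosed 24 h with 3 nM 6-alpha-fluorotestosterone and 1.5 nM norgestrel present. Reporter mRNA measured by RT-PCR and capillary electrophoresis; gain-of-signal fitted relative to DMSO.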
# [14] = tested on: zebrafish Estrogen Receptor (ER2a), gene 317734; assay: ATG_zfER2a_XSP2: Attagene TRANS-FACTORIAL Multi-Species (XSP2) HepG2 Assay for zebrafish Estrogen Receptor (ER2a) (AID 2283818);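 further: hits raise reporter mRNA so AC50 reflects activation of zebrafish ER2a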
# Procedure, shortened: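 HepG2 cells transiently transfected with GAL4-UAS reporter units and chimeric zebrafish ER2a-Gal4, exposed 24 h; medium contains 3 nM 6-alpha-fluorotestosterone and 1.5 nM norgestrel. Reporter mRNA quantified by RT-PCR, HpaI digestion, capillary electrophoresis; gain versus DMSO.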
# [15] = tested on: frog Estrogen Receptor (ER), gene 398734; assay: ATG_frER1_XSP2: Attagene TRANS-FACTORIAL Multi-Species (XSP2) HepG2 Assay for frog Estrogen Receptor (ER) (AID 2283821);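 further: hits raise reporter mRNA above DMSO baseline so potency means agonist or activator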
# Procedure, shortened: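 HepG2 cells transiently transfected with GAL4-UAS reporter units expressing a chimeric frog ER-Gal4 protein; 24 h exposure. Reporter mRNA quantified by RT-PCR, fluorescent labelling and capillary electrophoresis; gain of signal fitted against DMSO baseline.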
# [16] = tested on: zebrafish Estrogen Receptor (ER2b), gene 317733; assay: ATG_zfER2b_XSP2: Attagene TRANS-FACTORIAL Multi-Species (XSP2) HepG2 Assay for zebrafish Estrogen Receptor (ER2b) (AID 2283823);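 further: fitted upward as reporter gain over DMSO so potency reflects activation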
# Procedure, shortened: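 Transfect HepG2 with GAL4-UAS reporter constructs; dose chemicals, 24 h; isolate RNA, RT-PCR, FAM-label, HpaI digest; capillary electrophoresis. Gain-of-signal vs DMSO.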
# [17] = target: Estrogen receptor (Homo sapiens) (UniProt P03372); assay: ATG_hERa_XSP2: Attagene TRANS-FACTORIAL Multi-Species (XSP2) HepG2 Assay for human Estrogen Receptor (ERa) (AID 2283827)
# Procedure, shortened: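 HepG2 cells transiently transfected with multiplexed GAL4-UAS reporters driven by chimeric receptor-Gal4 proteins, dosed 24 h with 3 nM 6-alpha-fluorotestosterone and 1.5 nM norgestrel present. Reporter mRNA by RT-PCR and capillary electrophoresis; gain-of-signal fit versus DMSO.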
# [18] = target: GAL4 Transcription Factor (Internal Marker), GAL4 (gene 855828) (UniProt P04386); assay: ATG_GAL4_XSP2: Attagene TRANS-FACTORIAL Multi-Species (XSP2) HepG2 Assay for GAL4 Transcription Factor (Internal Marker) (AID 2283814);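 further: GAL4 reporter mRNA background control in MRTU transfected cells not a receptor target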
# Procedure, shortened: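 HepG2 cells transiently transfected with GAL4-UAS reporter units, stimulated with 3 nM 6-alpha-fluorotestosterone plus 1.5 nM norgestrel, dosed 24 h. Reporter mRNA by RT-PCR/capillary electrophoresis; gain-of-signal fit versus DMSO, background control.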
# [19] = tested on: turtle Androgen Receptor (AR), gene 101947425; assay: ATG_trAR_XSP2: Attagene TRANS-FACTORIAL Multi-Species (XSP2) HepG2 Assay for turtle Androgen Receptor (AR) (AID 2283815)
# Procedure, shortened: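 HepG2 cells transiently transfected with GAL4-UAS reporter units for chimeric NR-Gal4 receptors; 24 h dosing in presence of 3 nM 6-alpha-fluorotestosterone and 1.5 nM norgestrel. Reporter mRNA by RT-PCR and capillary electrophoresis, gain of signal versus DMSO.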
# [20] = tested on: chicken Androgen Receptor (AR), gene 422165; assay: ATG_chAR_XSP2: Attagene TRANS-FACTORIAL Multi-Species (XSP2) HepG2 Assay for chicken Androgen Receptor (AR) (AID 2283819);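 further: hits raise reporter mRNA above DMSO so potency is for activation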
# Procedure, shortened: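 HepG2 cells transiently transfected with chicken AR–GAL4 chimeric reporter constructs, stimulated with 3 nM 6-alpha-fluorotestosterone plus 1.5 nM norgestrel, dosed 24 h. Reporter mRNA quantified by RT-PCR and capillary electrophoresis; gain of signal fitted versus DMSO.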
# Chain of human Thyroid hormone Receptor alpha (TRa), THRA (gene 7067) (P10827 whole entry, looked up, the tested form may be a part): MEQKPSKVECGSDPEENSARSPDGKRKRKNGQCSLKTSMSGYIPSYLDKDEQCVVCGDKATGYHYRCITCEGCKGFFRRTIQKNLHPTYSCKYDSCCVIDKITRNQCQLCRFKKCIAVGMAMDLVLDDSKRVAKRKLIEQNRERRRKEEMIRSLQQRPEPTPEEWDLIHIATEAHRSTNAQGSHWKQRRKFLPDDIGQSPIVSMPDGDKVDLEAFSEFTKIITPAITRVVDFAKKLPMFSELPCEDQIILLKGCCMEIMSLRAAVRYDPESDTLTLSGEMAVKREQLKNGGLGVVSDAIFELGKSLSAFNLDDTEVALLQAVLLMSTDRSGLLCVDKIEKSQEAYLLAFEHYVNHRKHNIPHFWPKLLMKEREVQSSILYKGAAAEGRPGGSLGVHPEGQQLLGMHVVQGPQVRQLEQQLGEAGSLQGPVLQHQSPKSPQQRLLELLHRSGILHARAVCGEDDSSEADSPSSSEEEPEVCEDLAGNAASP
# Chain of zebrafish Thyroid Hormone Receptor beta (TRb), thrb (gene 30607) (Q9PVE4 whole entry, looked up, the tested form may be a part): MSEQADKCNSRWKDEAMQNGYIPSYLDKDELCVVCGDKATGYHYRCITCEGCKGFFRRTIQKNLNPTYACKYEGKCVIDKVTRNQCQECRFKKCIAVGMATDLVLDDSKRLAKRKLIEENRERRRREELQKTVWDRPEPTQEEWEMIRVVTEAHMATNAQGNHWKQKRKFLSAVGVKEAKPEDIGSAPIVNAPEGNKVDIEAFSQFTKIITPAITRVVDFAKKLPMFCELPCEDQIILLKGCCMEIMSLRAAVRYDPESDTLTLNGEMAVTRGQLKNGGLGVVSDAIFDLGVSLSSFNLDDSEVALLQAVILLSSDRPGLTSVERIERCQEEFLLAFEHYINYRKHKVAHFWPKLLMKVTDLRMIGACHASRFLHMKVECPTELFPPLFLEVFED
# Chain of human Thyroid hormone Receptor beta (TRb), THRB (gene 7068) (P10828 whole entry, looked up, the tested form may be a part): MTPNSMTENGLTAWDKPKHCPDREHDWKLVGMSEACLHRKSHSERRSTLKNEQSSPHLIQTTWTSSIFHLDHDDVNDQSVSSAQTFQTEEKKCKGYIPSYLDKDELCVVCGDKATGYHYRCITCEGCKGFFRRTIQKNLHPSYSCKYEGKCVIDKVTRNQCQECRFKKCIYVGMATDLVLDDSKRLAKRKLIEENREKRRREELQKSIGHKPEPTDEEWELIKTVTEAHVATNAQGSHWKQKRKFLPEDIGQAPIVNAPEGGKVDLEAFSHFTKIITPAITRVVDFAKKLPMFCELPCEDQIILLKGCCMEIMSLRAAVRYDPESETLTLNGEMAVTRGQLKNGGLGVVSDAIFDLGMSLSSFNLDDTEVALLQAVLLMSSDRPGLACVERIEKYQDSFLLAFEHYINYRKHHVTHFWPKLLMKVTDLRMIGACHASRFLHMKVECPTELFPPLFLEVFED
# Chain of frog Thyroid hormone Receptor alpha (TRa), thra-a (gene 397942) (P15204 whole entry, looked up, the tested form may be a part): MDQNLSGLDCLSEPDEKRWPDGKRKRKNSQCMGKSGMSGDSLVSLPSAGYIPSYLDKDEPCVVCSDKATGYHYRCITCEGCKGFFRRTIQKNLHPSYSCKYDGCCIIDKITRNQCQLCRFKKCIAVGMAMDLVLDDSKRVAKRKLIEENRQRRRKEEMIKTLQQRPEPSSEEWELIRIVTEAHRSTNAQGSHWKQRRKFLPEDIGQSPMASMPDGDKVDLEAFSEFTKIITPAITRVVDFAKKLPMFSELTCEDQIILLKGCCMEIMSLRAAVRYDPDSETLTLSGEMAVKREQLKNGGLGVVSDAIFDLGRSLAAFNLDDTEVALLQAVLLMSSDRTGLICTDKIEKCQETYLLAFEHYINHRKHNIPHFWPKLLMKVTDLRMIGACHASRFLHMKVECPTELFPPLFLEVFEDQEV
# Chain of chicken Estrogen Receptor (ERa), ESR1 (gene 396099) (P06212 whole entry, looked up, the tested form may be a part): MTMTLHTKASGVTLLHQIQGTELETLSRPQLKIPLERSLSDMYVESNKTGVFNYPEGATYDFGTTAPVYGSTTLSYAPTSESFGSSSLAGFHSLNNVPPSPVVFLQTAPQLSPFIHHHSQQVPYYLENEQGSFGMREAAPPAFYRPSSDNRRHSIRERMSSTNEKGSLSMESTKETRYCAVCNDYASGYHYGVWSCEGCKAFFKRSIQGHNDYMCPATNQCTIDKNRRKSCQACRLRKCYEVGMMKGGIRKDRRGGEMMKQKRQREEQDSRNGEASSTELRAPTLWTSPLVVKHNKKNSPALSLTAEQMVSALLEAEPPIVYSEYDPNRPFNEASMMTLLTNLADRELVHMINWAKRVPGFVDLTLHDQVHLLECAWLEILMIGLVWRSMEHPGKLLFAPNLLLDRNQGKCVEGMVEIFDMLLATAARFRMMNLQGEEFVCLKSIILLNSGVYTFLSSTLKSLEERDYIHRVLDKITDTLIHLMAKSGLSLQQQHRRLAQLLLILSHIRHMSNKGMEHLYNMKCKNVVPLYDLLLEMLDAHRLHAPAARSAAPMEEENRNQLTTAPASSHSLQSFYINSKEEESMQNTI
# Chain of zebrafish Thyroid Hormone Receptor alpha (TRa), thraa (gene 30670) (Q98867 whole entry, looked up, the tested form may be a part): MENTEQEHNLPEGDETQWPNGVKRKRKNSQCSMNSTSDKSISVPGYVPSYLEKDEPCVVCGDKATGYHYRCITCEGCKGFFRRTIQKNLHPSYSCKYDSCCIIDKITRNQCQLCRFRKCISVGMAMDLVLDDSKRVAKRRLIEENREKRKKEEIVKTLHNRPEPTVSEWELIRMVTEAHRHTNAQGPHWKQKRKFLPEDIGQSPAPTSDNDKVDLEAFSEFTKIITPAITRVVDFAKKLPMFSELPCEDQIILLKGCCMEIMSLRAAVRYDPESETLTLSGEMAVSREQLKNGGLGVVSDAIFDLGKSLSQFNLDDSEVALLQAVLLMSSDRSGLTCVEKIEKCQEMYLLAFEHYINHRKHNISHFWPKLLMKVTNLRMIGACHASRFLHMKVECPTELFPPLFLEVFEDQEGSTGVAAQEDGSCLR
# Chain of Estrogen receptor (Homo sapiens) (P03372 whole entry, looked up, the tested form may be a part): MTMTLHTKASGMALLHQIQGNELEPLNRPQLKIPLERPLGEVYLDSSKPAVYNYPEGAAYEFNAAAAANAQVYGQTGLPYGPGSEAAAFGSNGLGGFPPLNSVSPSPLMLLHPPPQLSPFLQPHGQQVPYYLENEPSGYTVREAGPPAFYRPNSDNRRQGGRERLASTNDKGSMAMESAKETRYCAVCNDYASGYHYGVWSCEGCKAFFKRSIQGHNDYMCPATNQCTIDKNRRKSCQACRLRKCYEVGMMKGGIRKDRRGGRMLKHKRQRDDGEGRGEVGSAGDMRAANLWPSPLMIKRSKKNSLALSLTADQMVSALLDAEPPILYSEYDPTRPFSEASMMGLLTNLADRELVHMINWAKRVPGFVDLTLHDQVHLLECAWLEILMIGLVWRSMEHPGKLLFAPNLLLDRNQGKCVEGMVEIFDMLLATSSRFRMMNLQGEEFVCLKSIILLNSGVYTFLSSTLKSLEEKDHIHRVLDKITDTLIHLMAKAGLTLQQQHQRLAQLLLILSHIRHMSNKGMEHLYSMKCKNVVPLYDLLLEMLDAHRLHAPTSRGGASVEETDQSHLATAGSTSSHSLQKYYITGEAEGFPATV
# Chain of Estrogen receptor beta (Homo sapiens) (Q92731 whole entry, looked up, the tested form may be a part): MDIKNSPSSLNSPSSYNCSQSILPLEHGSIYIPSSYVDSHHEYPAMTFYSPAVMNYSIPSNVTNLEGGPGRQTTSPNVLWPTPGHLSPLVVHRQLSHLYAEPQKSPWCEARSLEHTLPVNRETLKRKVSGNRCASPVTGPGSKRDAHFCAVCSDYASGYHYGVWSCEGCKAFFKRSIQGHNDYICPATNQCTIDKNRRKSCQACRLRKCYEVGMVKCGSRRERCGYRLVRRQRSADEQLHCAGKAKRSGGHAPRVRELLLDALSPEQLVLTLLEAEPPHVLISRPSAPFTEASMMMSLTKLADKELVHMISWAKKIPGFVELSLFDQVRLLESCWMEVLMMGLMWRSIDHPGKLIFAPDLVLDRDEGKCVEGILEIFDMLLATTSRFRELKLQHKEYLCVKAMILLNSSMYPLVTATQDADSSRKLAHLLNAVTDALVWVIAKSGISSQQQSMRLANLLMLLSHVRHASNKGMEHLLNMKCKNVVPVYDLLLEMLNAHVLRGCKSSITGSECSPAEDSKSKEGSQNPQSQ
# Chain of Nuclear receptor subfamily 1 group I member 2 (Mus musculus) (O54915 whole entry, looked up, the tested form may be a part): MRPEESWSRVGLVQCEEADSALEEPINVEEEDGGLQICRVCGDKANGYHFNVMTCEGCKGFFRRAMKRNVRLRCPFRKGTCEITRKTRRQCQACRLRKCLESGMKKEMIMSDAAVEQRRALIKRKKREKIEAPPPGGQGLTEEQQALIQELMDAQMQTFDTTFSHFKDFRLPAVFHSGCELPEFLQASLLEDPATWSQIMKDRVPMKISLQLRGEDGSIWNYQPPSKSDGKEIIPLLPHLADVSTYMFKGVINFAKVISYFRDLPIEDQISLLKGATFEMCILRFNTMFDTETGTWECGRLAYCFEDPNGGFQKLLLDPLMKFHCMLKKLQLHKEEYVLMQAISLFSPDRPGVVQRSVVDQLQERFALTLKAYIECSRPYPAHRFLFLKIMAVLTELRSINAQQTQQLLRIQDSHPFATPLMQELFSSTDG
# Chain of zebrafish Estrogen Receptor (ER1), esr1 (gene 259252) (P57717 whole entry, looked up, the tested form may be a part): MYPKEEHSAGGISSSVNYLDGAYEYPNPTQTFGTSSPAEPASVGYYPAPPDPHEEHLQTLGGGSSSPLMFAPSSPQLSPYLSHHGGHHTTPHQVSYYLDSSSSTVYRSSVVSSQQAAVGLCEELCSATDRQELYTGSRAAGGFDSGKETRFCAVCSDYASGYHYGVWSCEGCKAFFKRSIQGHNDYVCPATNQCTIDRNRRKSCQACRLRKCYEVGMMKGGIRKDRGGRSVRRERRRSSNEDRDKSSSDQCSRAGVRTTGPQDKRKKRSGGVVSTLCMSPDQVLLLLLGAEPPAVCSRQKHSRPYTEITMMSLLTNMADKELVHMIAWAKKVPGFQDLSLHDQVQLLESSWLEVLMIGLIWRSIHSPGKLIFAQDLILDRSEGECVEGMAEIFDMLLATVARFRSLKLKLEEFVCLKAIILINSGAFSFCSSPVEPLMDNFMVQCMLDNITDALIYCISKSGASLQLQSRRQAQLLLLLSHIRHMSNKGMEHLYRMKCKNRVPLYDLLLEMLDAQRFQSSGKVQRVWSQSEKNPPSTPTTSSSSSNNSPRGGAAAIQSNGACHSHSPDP
smiles,measurement,setting,value
CC(C)C(=O)Nc1ccc([N+](=O)[O-])c(C(F)(F)F)c1,AC50,[1],27.4 µM (active)
same,AC50,[2],63.9 µM (active)
same,AC50,[3],29 µM (active)
same,AC50,[4],22.7 µM (active)
same,AC50,[5],18.3 µM (active)
same,AC50,[6],100 µM (active)
same,AC50,[7],40.2 µM (active)
same,outcome,[8],inactive
same,outcome,[9],inactive
same,outcome,[10],inactive
same,outcome,[11],inactive
same,outcome,[12],inactive
same,outcome,[13],inactive
same,outcome,[14],inactive
same,AC50,[15],26.3 µM (active)
same,AC50,[16],70.8 µM (active)
same,AC50,[17],27.2 µM (active)
CCN(CC)C(=S)SSC(=S)N(CC)CC,outcome,[2],inactive
same,outcome,[3],inactive
same,outcome,[4],inactive
same,outcome,[5],inactive
same,outcome,[6],inactive
same,outcome,[7],inactive
same,AC50,[8],30.8 µM (active)
same,outcome,[9],inactive
same,outcome,[16],inactive
C=CCc1cc(S(=O)(=O)c2ccc(O)c(CC=C)c2)ccc1O,outcome,[2],inactive
same,outcome,[3],inactive
same,AC50,[4],100 µM (active)
same,outcome,[6],inactive
same,outcome,[7],inactive
same,AC50,[8],160 µM (active)
same,outcome,[9],inactive
same,AC50,[10],8.75 µM (active)
same,outcome,[11],inactive
same,outcome,[18],inactive
same,outcome,[19],inactive
same,AC50,[13],3.5 µM (active)
same,outcome,[14],inactive
same,AC50,[20],8.4 µM (active)
same,AC50,[15],8.79 µM (active)
same,AC50,[16],17.4 µM (active)
same,AC50,[17],2.71 µM (active)
